According to the supplement of paper PMC10849652:
Targets with a hit are over-represented here; the source holds about 8,800 in all. About 0.5% of all pairs of compound and target were hits. Unmarked numbers belong to inactive results.

compound: C1=CC=C(C=C1)[C@H](COC2=CC3=C(C=C2)NC(=O)N3)NC(=O)C4=CC=CN(C4=O)CC5=CC(=C(C=C5)F)F; experiment: log2 fold change, soluble protein after heating vs DMSO (PISA); higher = thermal stabilisation; K562 lysate, 10 uM; active = over 0.2 and 3.5 SD of the protein, either way, in both replicates (recomputed)
Method in brief: (§1)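 Quantification was by TMTpro 16plex LC-MS/MS with equalised channel sums, applied to the supernatant after 21,000xg for 90 min. Samples were crude K562 extract at 1 mg/mL protein in PBS pH 7.4 with 1 mM MgCl2, treated with 10 μM compound for 30 min, heated for 3 min across 48°C-58°C, pooled and brought to 0.5% NP-40 at 4°C. Values are log-two fold changes in thermal stability relative to solvent controls, from duplicates.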

UniProt Q86UV5, sequence (Q86UV5 whole entry, looked up): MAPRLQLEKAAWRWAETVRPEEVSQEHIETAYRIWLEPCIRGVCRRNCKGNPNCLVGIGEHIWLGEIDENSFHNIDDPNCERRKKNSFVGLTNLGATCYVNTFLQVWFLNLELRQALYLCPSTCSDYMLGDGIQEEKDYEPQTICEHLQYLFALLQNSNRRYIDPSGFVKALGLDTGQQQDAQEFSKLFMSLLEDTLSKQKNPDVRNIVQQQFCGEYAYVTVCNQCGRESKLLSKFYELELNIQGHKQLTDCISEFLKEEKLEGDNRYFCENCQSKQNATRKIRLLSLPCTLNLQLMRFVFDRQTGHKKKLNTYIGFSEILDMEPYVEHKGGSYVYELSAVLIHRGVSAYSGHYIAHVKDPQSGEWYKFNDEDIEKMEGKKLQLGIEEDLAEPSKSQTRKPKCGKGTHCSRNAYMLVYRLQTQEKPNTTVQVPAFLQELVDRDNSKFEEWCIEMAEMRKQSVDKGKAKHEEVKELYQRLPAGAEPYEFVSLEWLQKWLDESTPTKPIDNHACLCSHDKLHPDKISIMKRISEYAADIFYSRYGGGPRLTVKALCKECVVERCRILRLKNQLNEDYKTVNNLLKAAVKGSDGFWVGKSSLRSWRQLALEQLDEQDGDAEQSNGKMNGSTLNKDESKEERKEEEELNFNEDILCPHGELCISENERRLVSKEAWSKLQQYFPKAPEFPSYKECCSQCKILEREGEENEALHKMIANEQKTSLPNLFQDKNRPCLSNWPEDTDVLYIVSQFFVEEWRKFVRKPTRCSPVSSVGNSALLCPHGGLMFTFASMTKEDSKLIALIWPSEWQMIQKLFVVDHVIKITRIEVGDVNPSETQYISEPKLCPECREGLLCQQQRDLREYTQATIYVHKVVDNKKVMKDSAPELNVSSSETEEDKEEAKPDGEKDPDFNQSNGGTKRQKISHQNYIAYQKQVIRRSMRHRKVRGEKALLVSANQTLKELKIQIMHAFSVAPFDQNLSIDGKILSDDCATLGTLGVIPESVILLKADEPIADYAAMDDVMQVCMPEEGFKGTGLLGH
UniProt Q86UK7, sequence (Q86UK7 whole entry, looked up): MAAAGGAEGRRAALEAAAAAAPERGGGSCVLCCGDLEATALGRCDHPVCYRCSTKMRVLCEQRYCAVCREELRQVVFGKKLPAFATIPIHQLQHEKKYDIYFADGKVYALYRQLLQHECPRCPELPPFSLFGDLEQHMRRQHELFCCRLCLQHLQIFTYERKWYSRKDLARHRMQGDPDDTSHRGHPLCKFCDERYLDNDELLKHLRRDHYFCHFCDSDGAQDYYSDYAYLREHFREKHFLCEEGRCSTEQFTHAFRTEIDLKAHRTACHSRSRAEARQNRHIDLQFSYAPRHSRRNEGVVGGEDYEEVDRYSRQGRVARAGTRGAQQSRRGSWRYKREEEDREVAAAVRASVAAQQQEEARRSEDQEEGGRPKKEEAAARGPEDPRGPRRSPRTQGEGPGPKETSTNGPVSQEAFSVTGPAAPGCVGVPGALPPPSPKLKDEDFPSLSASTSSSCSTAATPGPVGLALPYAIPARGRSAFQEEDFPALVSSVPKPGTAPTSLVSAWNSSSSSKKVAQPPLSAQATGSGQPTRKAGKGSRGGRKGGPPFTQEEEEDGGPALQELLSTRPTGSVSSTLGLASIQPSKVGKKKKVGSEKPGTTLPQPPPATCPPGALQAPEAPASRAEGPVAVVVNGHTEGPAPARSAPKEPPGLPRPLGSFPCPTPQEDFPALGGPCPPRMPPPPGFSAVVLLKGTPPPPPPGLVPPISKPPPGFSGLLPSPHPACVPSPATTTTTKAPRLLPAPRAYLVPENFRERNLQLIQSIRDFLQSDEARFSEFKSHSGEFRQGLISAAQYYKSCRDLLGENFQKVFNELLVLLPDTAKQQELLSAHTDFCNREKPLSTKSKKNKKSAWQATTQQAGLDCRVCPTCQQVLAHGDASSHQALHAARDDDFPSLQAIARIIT
UniProt Q9UKW4, sequence (Q9UKW4 whole entry, looked up): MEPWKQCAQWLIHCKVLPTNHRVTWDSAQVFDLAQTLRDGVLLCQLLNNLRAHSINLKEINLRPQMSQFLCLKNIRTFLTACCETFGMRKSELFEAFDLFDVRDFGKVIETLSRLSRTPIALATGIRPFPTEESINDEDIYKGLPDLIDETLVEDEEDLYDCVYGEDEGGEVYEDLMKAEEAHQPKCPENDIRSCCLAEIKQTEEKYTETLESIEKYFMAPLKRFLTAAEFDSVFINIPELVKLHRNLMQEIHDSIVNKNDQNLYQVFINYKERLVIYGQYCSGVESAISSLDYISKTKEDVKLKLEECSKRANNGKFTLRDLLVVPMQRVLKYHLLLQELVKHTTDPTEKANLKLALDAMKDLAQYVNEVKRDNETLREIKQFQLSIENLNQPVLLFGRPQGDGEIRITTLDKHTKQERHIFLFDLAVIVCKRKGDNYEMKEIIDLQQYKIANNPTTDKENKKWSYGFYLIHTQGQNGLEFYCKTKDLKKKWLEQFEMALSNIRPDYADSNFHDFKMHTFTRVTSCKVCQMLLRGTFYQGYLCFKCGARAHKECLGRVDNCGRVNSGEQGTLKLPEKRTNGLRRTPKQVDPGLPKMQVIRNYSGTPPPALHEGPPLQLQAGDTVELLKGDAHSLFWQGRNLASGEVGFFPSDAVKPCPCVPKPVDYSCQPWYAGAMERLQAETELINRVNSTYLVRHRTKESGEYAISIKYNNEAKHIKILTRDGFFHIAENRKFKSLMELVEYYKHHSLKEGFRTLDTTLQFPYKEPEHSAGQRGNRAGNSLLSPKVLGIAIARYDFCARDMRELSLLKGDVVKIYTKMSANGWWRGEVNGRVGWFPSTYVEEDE
UniProt Q08AM6, sequence (Q08AM6 whole entry, looked up): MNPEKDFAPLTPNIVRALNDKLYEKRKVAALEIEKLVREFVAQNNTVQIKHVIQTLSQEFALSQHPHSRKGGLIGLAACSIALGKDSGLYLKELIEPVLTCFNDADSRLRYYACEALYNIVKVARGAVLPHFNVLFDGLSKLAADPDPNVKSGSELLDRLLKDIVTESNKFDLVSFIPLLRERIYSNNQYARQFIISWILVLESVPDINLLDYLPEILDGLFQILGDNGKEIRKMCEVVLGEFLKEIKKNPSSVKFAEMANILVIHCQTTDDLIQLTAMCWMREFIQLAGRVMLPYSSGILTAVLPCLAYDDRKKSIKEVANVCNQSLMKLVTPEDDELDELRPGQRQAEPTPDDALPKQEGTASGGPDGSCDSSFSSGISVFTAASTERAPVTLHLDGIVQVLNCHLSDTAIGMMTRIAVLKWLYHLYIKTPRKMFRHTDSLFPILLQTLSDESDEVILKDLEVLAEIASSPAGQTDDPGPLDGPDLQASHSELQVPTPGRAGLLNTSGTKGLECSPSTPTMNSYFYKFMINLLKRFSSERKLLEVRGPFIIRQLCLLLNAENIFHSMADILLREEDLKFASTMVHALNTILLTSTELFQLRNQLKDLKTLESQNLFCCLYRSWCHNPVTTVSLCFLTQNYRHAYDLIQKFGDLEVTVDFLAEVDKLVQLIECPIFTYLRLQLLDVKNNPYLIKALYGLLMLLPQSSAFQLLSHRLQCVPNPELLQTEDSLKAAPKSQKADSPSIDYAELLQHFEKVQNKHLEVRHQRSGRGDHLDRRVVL
UniProt P49754, sequence (P49754 whole entry, looked up): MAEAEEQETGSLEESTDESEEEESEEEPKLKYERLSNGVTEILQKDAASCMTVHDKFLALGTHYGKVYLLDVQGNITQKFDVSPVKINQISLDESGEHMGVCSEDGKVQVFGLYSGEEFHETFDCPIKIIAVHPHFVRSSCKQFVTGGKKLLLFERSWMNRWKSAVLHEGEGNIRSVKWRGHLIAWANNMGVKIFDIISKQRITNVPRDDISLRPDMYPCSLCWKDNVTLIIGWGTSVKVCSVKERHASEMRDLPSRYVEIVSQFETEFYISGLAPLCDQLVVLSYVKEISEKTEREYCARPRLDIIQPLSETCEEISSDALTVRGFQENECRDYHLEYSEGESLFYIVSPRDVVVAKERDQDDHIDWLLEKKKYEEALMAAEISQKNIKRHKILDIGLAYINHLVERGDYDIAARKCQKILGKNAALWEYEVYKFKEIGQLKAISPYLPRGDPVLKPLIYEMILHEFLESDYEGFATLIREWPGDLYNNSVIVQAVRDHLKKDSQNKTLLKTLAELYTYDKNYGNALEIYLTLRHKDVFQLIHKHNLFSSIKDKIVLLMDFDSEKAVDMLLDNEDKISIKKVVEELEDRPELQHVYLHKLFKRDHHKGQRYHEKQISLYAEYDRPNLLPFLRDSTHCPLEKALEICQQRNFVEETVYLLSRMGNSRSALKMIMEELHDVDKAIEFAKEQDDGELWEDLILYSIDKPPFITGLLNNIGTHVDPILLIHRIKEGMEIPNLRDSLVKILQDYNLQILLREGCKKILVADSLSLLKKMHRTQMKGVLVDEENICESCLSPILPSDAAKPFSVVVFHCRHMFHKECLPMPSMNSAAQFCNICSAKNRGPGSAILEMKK
UniProt P27348, sequence (P27348 whole entry, looked up): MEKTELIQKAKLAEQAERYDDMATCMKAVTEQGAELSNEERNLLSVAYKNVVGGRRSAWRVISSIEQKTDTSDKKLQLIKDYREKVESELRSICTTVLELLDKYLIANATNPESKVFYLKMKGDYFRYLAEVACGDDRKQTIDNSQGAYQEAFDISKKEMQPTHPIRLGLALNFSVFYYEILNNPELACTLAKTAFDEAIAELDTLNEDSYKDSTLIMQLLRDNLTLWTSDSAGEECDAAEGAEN
UniProt Q9UL40, sequence (Q9UL40 whole entry, looked up): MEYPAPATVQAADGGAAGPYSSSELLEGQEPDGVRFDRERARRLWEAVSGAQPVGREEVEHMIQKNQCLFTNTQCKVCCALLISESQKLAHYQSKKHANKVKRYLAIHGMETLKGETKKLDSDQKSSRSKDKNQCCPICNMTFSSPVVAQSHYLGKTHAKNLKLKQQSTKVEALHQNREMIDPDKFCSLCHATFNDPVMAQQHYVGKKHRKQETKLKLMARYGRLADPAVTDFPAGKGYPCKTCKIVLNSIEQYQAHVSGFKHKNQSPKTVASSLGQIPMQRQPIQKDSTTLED

How did the log2 fold change turn out when USP48 (UniProt Q86UV5) was run?
Its log2 fold change is -0.104.

ZNF217 (UniProt O75362) was tested. Which log2 fold change did it give?
Its log2 fold change is -0.037.

How did the log2 fold change turn out when ZYG11A (UniProt Q6WRX3) was run?
Its log2 fold change is -0.075.

Which log2 fold change does the source give for WAS (UniProt P42768) here?
Its log2 fold change is 0.003.

Which log2 fold change does the source give for ZNF346 (UniProt Q9UL40) here?
Its log2 fold change is 0.031.

How did the log2 fold change turn out when ZFPM1 (UniProt Q8IX07) was run?
Its log2 fold change is 0.073.

For VPS41 (UniProt P49754), which log2 fold change is on record?
Its log2 fold change is -0.046.

For ZC3H11A (UniProt O75152), which log2 fold change is on record?
Its log2 fold change is -0.015.

WDR91 (UniProt A4D1P6) was tested. Which log2 fold change did it give?
The log2 fold change was -0.009.

UTRN isoform 2 (UniProt P46939) was tested. Which log2 fold change did it give?
Its log2 fold change is 0.026.

With WIPI2 isoform 6 (UniProt Q9Y4P8) as the target, how does the log2 fold change read?
The log2 fold change was 0.092.

For WDR36 (UniProt Q8NI36), which log2 fold change is on record?
The log2 fold change was 0.006.

For WIPI1 (UniProt Q5MNZ9), which log2 fold change is on record?
The log2 fold change was 0.094.

For VAC14 (UniProt Q08AM6), which log2 fold change is on record?
Its log2 fold change is -0.008.

VAMP2 (UniProt P63027) was tested. Which log2 fold change did it give?
The log2 fold change was -0.045.

Which log2 fold change does the source give for VAV3 isoform 4 (UniProt Q9UKW4) here?
The log2 fold change was 0.089.

How did the log2 fold change turn out when ZNF845 (UniProt Q96IR2) was run?
The log2 fold change was -0.239.

Which log2 fold change does the source give for YWHAQ (UniProt P27348) here?
The log2 fold change was 0.002.

For ZNF598 isoform 3 (UniProt Q86UK7), which log2 fold change is on record?
The log2 fold change was -0.037.

compound: CC1=C(SC2=C1C(=N[C@H](C3=NN=C(N32)C)CC(=O)N)C4=CC=C(C=C4)Cl)C; experiment: as above
Method in brief: as §1

How did the log2 fold change turn out when USP48 (UniProt Q86UV5) was run?
The log2 fold change was -0.028.

How did the log2 fold change turn out when ZNF217 (UniProt O75362) was run?
The log2 fold change was 0.075.

Which log2 fold change does the source give for ZYG11A (UniProt Q6WRX3) here?
Its log2 fold change is -0.13.

Which log2 fold change does the source give for WAS (UniProt P42768) here?
Its log2 fold change is -0.006.

For ZNF346 (UniProt Q9UL40), which log2 fold change is on record?
Its log2 fold change is -0.017.

Which log2 fold change does the source give for ZFPM1 (UniProt Q8IX07) here?
Its log2 fold change is -0.033.

VPS41 (UniProt P49754) was tested. Which log2 fold change did it give?
The log2 fold change was 0.005.

Which log2 fold change does the source give for ZC3H11A (UniProt O75152) here?
Its log2 fold change is 0.

For WDR91 (UniProt A4D1P6), which log2 fold change is on record?
Its log2 fold change is 0.027.

For UTRN isoform 2 (UniProt P46939), which log2 fold change is on record?
The log2 fold change was 0.037.

WIPI2 isoform 6 (UniProt Q9Y4P8) was tested. Which log2 fold change did it give?
Its log2 fold change is 0.088.

WDR36 (UniProt Q8NI36) was tested. Which log2 fold change did it give?
Its log2 fold change is 0.001.

With WIPI1 (UniProt Q5MNZ9) as the target, how does the log2 fold change read?
Its log2 fold change is 0.023.

How did the log2 fold change turn out when VAC14 (UniProt Q08AM6) was run?
The log2 fold change was -0.008.

How did the log2 fold change turn out when VAMP2 (UniProt P63027) was run?
Its log2 fold change is -0.053.

For VAV3 isoform 4 (UniProt Q9UKW4), which log2 fold change is on record?
The log2 fold change was -0.012.

How did the log2 fold change turn out when ZNF845 (UniProt Q96IR2) was run?
Its log2 fold change is 0.048.

With YWHAQ (UniProt P27348) as the target, how does the log2 fold change read?
The log2 fold change was 0.021.

For ZNF598 isoform 3 (UniProt Q86UK7), which log2 fold change is on record?
The log2 fold change was -0.014.

compound: CC1=C2C(=CC=C1)N=C(N(C2=O)C3=CC=CC=C3C)CN4C=NC5=C(N=CN=C54)N; experiment: as above
Method in brief: as §1

How did the log2 fold change turn out when ZDHHC17 (UniProt Q8IUH5) was run?
The log2 fold change was 0.057.

For ZKSCAN8 (UniProt Q15776), which log2 fold change is on record?
The log2 fold change was -0.065.

With USP48 (UniProt Q86UV5) as the target, how does the log2 fold change read?
The log2 fold change was -0.029.

How did the log2 fold change turn out when ZNF217 (UniProt O75362) was run?
Its log2 fold change is 0.129.

Which log2 fold change does the source give for ZFPM1 (UniProt Q8IX07) here?
Its log2 fold change is -0.012.

VPS41 (UniProt P49754) was tested. Which log2 fold change did it give?
Its log2 fold change is -0.016.

For ZC3H11A (UniProt O75152), which log2 fold change is on record?
Its log2 fold change is 0.081.

How did the log2 fold change turn out when ZBTB40 (UniProt Q9NUA8) was run?
Its log2 fold change is -0.06.

For VPS72 (UniProt Q15906), which log2 fold change is on record?
The log2 fold change was 0.027.

For WDR91 (UniProt A4D1P6), which log2 fold change is on record?
The log2 fold change was 0.009.

With WDR36 (UniProt Q8NI36) as the target, how does the log2 fold change read?
Its log2 fold change is 0.06.

For YBEY (UniProt P58557), which log2 fold change is on record?
The log2 fold change was 0.046.

For VAC14 (UniProt Q08AM6), which log2 fold change is on record?
The log2 fold change was 0.042.

How did the log2 fold change turn out when VAMP2 (UniProt P63027) was run?
The log2 fold change was -0.024.

Which log2 fold change does the source give for VAV3 isoform 4 (UniProt Q9UKW4) here?
Its log2 fold change is 0.096.

Which log2 fold change does the source give for ZNF845 (UniProt Q96IR2) here?
The log2 fold change was 0.114.

With YWHAQ (UniProt P27348) as the target, how does the log2 fold change read?
The log2 fold change was -0.001.

For ZNF598 isoform 3 (UniProt Q86UK7), which log2 fold change is on record?
The log2 fold change was 0.006.

compound: Cc1sc2c(c1C)C(c1ccc(Cl)cc1)=N[C@@H](CC(=O)OC(C)(C)C)c1nnc(C)n1-2; experiment: as above
Method in brief: as §1

Which log2 fold change does the source give for ZDHHC17 (UniProt Q8IUH5) here?
The log2 fold change was -0.181.

For ZKSCAN8 (UniProt Q15776), which log2 fold change is on record?
The log2 fold change was -0.026.

USP48 (UniProt Q86UV5) was tested. Which log2 fold change did it give?
The log2 fold change was 0.098.

How did the log2 fold change turn out when ZNF217 (UniProt O75362) was run?
Its log2 fold change is 0.053.

For VASN (UniProt Q6EMK4), which log2 fold change is on record?
Its log2 fold change is -0.017.

With WAS (UniProt P42768) as the target, how does the log2 fold change read?
The log2 fold change was -0.095.

How did the log2 fold change turn out when ZNF346 (UniProt Q9UL40) was run?
The log2 fold change was -0.205 (active).

Which log2 fold change does the source give for ZFPM1 (UniProt Q8IX07) here?
Its log2 fold change is -0.036.

How did the log2 fold change turn out when VPS41 (UniProt P49754) was run?
Its log2 fold change is 0.067.

Which log2 fold change does the source give for ZC3H11A (UniProt O75152) here?
The log2 fold change was 0.023.

How did the log2 fold change turn out when ZBTB40 (UniProt Q9NUA8) was run?
The log2 fold change was -0.004.

With VPS72 (UniProt Q15906) as the target, how does the log2 fold change read?
The log2 fold change was -0.015.

WSB1 (UniProt Q9Y6I7) was tested. Which log2 fold change did it give?
Its log2 fold change is 0.036.

For WDR91 (UniProt A4D1P6), which log2 fold change is on record?
Its log2 fold change is -0.02.

ZNF146 (UniProt Q15072) was tested. Which log2 fold change did it give?
The log2 fold change was -0.059.

Which log2 fold change does the source give for WDR36 (UniProt Q8NI36) here?
Its log2 fold change is 0.025.

YBEY (UniProt P58557) was tested. Which log2 fold change did it give?
The log2 fold change was -0.016.

ZNF281 (UniProt Q9Y2X9) was tested. Which log2 fold change did it give?
The log2 fold change was -0.02.

For WAC isoform 5 (UniProt Q9BTA9), which log2 fold change is on record?
Its log2 fold change is -0.232.

For WIPI1 (UniProt Q5MNZ9), which log2 fold change is on record?
Its log2 fold change is 0.035.

VAC14 (UniProt Q08AM6) was tested. Which log2 fold change did it give?
The log2 fold change was -0.012.

How did the log2 fold change turn out when VAMP2 (UniProt P63027) was run?
Its log2 fold change is 0.014.

For VAV3 isoform 4 (UniProt Q9UKW4), which log2 fold change is on record?
The log2 fold change was 0.001.

How did the log2 fold change turn out when ZNF845 (UniProt Q96IR2) was run?
Its log2 fold change is -0.058.

For YWHAQ (UniProt P27348), which log2 fold change is on record?
Its log2 fold change is 0.076.

Which log2 fold change does the source give for ZNF598 isoform 3 (UniProt Q86UK7) here?
Its log2 fold change is 0.034.
